In ChEMBL document CHEMBL3988442, “University of Dundee, Small-Polar-MMV Screening Library” (2021):
About 1,200 (3.2%) of roughly 38,000 compounds showed an effect of 50% or more. The median lay at about -58%. What follows is part of a selection rich in strong results, with near analogues and random picks from the rest.

What follows are compounds tested on Plasmodium falciparum (assay: Calibr Malaria Delayed Death Assay SOP). Settings: concentration 4.99e-06 (unit not given; other assays of the set use mol/L).
Assay type: functional, organism-based
Parameters: scale not given: in the data most compounds retested in dose-response had high values

| Structure (SMILES) | Percent Effect [%] |
| --- | --- |
| CCN(C)S(=O)(=O)NCC1CCCN(Cc2ccccc2F)C1 (stereo not given) | 74.13 |
| CCc1nc(C)c(CC(=O)N2CCC3(CC2)OCCCC3OC)c(=O)[nH]1 (stereo not given) | -118.2 |
| CC(NCc1cccc(COC2CCCC2)c1)c1cnn(C)c1 (stereo not given) | 19.99 |
| CN(C)C(C(=O)N1CC(Oc2ccccc2F)C1)c1ccc(F)cc1 (stereo not given) | 62.88 |
| CC(c1cccnc1)N(C)S(C)(=O)=O (stereo not given) | -49.62 |
| COc1cc(-c2ccc(F)c3c2OC(CN)C3)cc(OC)c1OC (stereo not given) | -14 |
| OCC1(O)CCCN(Cc2ccccc2OCCc2ccccc2)CC1 (stereo not given) | 64.9 |
| Cc1oc(-c2nc(C#N)c(N(C)C)o2)cc1S(=O)(=O)N1CCCCCC1 | -117.8 |
| O=C(C1CC1)N1CCCN(c2ncnc3c2CCNCC3)CC1 | -49.17 |
| COc1cc(N2CC[C@H](O)[C@@H]2Cc2ccccc2)ncn1 | -143.1 |
| CC(C)N(C)CCC(=O)N1CCCC(c2ccc(C(=O)O)cc2)C1 (stereo not given) | -175.3 |
| Cc1[nH]nc(CCC(=O)N2CCc3c(nc[nH]c3=O)C2)c1C | -169.9 |
| COc1ccc(-c2cc(C(=O)Nc3nc[nH]n3)[nH]n2)cc1 | -113.2 |
| COCCN1CC[C@@H](OC)[C@@H]1Cc1ccccc1.O=C(O)C(F)(F)F | 1.708 |
| CC(=O)NCCN1CCC(c2cccs2)CC1 | 2.442 |
| CCC(Nc1nc(CCN)nc2ccccc12)c1cc(C)ccn1 (stereo not given) | -26.25 |
| Cc1ccc([C@]2(O)CC[C@H]3CN(Cc4cccnc4)C[C@H]32)nc1 | -69.34 |
| CCc1cccc(N2CCC(NC(=O)c3ccco3)CC2)c1 | 59.23 |
| COc1ccc(-c2csc3c2c(N)nc(=O)n3CCCN(C)C)cc1 | 54.04 |
| O=C(CCN1CCCC1C1CCCCC1)N1CCc2sccc2C1 (stereo not given) | 58.84 |
| OC(CNC1CCOCC1)c1ccc(Cl)c(F)c1 (stereo not given) | 49.48 |
| Clc1ccc(C2(CNC3=NCCN3)CCCC2)cc1.I | 83.48 |
| O=C(c1cc2c(F)cccc2[nH]1)N1CCC(Nc2cccnn2)CC1 | -107.1 |

| Structure (SMILES) | Percent Effect [%] |
| --- | --- |
| Cc1noc(C)c1CN1CCO[C@H]2CN(Cc3ccc(F)cc3)C[C@H]21.O=C(O)C(F)(F)F.O=C(O)C(F)(F)F | 54.02 |
| CCc1cnc(N)nc1NCCC(=O)NC1CCCCC1 | -82.55 |
| O=C(NCc1ccccc1)NCC1CCN(Cc2ccsc2)CC1 | -54.93 |
| CCCn1nc2c(cc1=O)CN(Cc1nc(-c3ccoc3)no1)CC2 | -48.33 |
| Clc1cccnc1N1CCC(C2CCN(Cc3cccnc3)CC2)C1 (stereo not given) | -53.88 |
| Cn1cc(N2CCC3(CCCN(C(=O)c4ccnn4C)C3)C2=O)cn1 (stereo not given) | -100.5 |
| Cc1cnn(C2CN(CC(O)c3ccc(F)cc3)C2)c1 (stereo not given) | 56.46 |
| N#Cc1ccc(CNC(=O)NC2CCN(CC(F)(F)F)C2)cc1 (stereo not given) | -80.57 |
| COC(=O)c1cc(OCC2CCC2)cc(C(=O)N[C@H](C)C(N)=O)c1 | -189.7 |
| CCC(CC)CN1CCN(CC(=O)Nc2ccc3nsnc3c2)CC1 | 27.19 |
| CCOCC(O)CN1CCN(C(=O)c2ccccc2Cl)CC1 (stereo not given) | -98.46 |
| Cc1cc(CN2CCO[C@H]3[C@H](OCc4csc(C)n4)CC[C@@H]32)no1.O=C(O)C(F)(F)F.O=C(O)C(F)(F)F | -78.11 |
| CN1CCN(c2ccccc2NC(=O)c2ccco2)CC1 | 31.7 |
| O=C(NCCC(O)c1ccoc1)Nc1cccs1 (stereo not given) | -113.5 |
| COc1cccn(CC(=O)N2CCC3(CCNCC3)C2)c1=O | -26.75 |
| O=C(C1CCCO1)N1CCCC2(CCN(c3cccnc3)CC2)C1.O=C(O)C(F)(F)F (stereo not given) | -72.8 |
| CCOc1ccccc1N(C)Cc1nccn1C | 20.26 |
| CC(=O)Nc1nc(CS(=O)(=O)Cc2ccccc2)cs1 | -16.97 |
| O=C(O)C(F)(F)F.O=C(O)C(F)(F)F.c1cncc(-c2ncnc3c2CCN(Cc2ccsc2)CC3)c1 | -128.4 |
| Cn1ccnc1-c1ccc(NCc2cn3c(n2)SCC3)nn1 | -229.6 |
| CC(C)c1cc(NC(=O)CN2CCCC2Cn2cncn2)on1 (stereo not given) | -56.31 |
| COCCN1CCN(Cc2c(C)noc2C)Cc2ccc(C)nc21.O=C(O)C(F)(F)F.O=C(O)C(F)(F)F | -62.13 |
| CCOCC1CN(S(=O)(=O)C2CC2)Cc2ncn(CC3CC3)c21 (stereo not given) | -12.84 |

| Structure (SMILES) | Percent Effect [%] |
| --- | --- |
| CNCC(=O)N1CCCC1c1cncc(Oc2ccc(F)cc2)n1.Cl (stereo not given) | 68.33 |
| O=C(CC1CC1)N1CCO[C@H]2[C@H](OCCCn3cccn3)CC[C@@H]21.O=C(O)C(F)(F)F | -14.73 |
| CS(=O)(=O)NC1CCN(CCOCc2ccccc2)CC1 | 2.46 |
| O=C(CCNCc1cccc(O)c1)N1CCc2sccc2C1 | 50.25 |
| CS(=O)(=O)NC(=O)c1ccn(-c2ccc(Cl)c(Cl)c2)n1 | -100.9 |
| Cc1ncc(CNC(=O)N(CCCO)C2CCc3ccccc32)s1 (stereo not given) | -63.88 |
| COc1ccc(F)c(CN2CCCC(O)(CNC3CCCCC3)C2=O)c1 (stereo not given) | 69.02 |
| COc1ccc(CNC(C)Cn2cccn2)c(OC)c1OC.Cl (stereo not given) | -41.68 |
| Cc1cc(CNC(=O)NCC(O)c2cccc(C(F)(F)F)c2)no1 (stereo not given) | -35.43 |
| O=C(CCC1CCCO1)NCCCC(=O)Nc1ccc(Cl)cc1 (stereo not given) | -199.2 |
| CCCN(CCC)C(=O)CN(C)Cc1cnc(C)s1 | -123.6 |
| O=S(=O)(NCC(O)c1ccoc1)c1ccc(Br)s1 (stereo not given) | -179.3 |
| CC(=O)N1CCc2c(nc(N(C)C)nc2NCCCn2ccnc2C)C1 | -154.1 |
| CN1[C@H](Cn2cncn2)C[C@@H]2CN(Cc3cccc(C#N)c3)CC[C@@H]21.O=C(O)C(F)(F)F.O=C(O)C(F)(F)F | -71.32 |
| CC(C)c1noc(CCNC(=O)N2CCN(c3cccs3)CC2)n1 | -17.65 |
| O=C(c1cccnc1)N1CC(S(=O)(=O)c2ccc(Cl)cc2)C1 | -41.36 |
| CN(Cc1ccco1)[C@@H]1CN(Cc2ccoc2)C[C@@H]2CCCO[C@@H]21 | 59.2 |
| NC(=O)C1CCN(C(=O)c2ccc(Sc3ccccn3)cc2)CC1 | -20.82 |
| CNC(=O)Cc1cc2nccc(-c3c(OC)cccc3OC)n2n1 | -192.8 |
| Cn1cc(NC(=O)CNC(=O)N2CCN(c3cccc(Cl)c3)CC2)cn1 | -19.66 |
| CCCc1ccc(OCCNCc2ccco2)c(OC)c1.Cl | 50.1 |
| CN1CCCN(c2ccc(F)cc2CNC(=O)c2ccsc2)CC1 | 59.32 |
| O=C(Cc1ccccc1Cl)NCC1CCN(Cc2ccsc2)CC1 | 33.59 |

| Structure (SMILES) | Percent Effect [%] |
| --- | --- |
| CNC(=O)CC1CC2(CCNCC2)c2cc(F)ccc21 (stereo not given) | -118.7 |
| CN(C)CCN1C[C@@H]2CN(c3ccccc3)C[C@@H]2C1=O.O=C(O)C(F)(F)F | -48.1 |
| Cc1nnc(N2CC[C@H](OCC3CC3)[C@@H](Cc3ccccc3)C2)s1.O=C(O)C(F)(F)F | -5.425 |
| NC(=O)NC(=O)CCN1CCN(c2nccs2)CC1 | -12.95 |
| CN(Cc1ncc(C(C)(C)C)o1)C1CCCN(c2cccnn2)C1 (stereo not given) | -55.67 |
| Cc1ccccc1CS(=O)(=O)CC(=O)N(C)Cc1cccc(F)c1 | -13.79 |
| CCN1CCCC1CN(CCN(C)C)S(=O)(=O)c1ccc(C#N)cc1 (stereo not given) | 58.03 |
| COc1ccc(CNCC(C)Oc2ccccn2)cc1Cl.Cl (stereo not given) | 13.86 |
| COCCN1C[C@@H]2[C@@H](OC)CCN(Cc3ccncc3)[C@@H]2C1.O=C(O)C(F)(F)F.O=C(O)C(F)(F)F.O=C(O)C(F)(F)F | 24.39 |
| CCn1nc(C)c2ccn(CC(=O)NCC3CCCO3)c(=O)c21 (stereo not given) | -59.75 |
| O=S(=O)(Cc1ccccc1)NCc1ccco1 | -115.6 |
| CN1C(=O)C[C@H]2[C@H]1CCN2Cc1cccc(C#N)c1.O=C(O)C(F)(F)F | -78.57 |
| O=C(c1ccccn1)N1CCc2ncnc(-c3ccncc3)c2CC1 | -17.27 |
| Cc1nc(Oc2ccccc2F)sc1C(=O)O | -115.2 |
| O=C(c1ccc(=O)[nH]c1)N1C[C@@H]2CC[C@H](C1)N(Cc1ccccc1)C2 | -23.45 |
| CN1CCCCC1C(=O)N1CCN(c2ccccc2C#N)CC1 (stereo not given) | 8.936 |
| COC(=O)CCNC(=O)c1cc(-c2ccc(OC)cc2)nn1C | -127.7 |
| CCC[C@H]1CN(Cc2cc(C)no2)C[C@@H]1NC(=O)C1(COC)CCC1 | -58.42 |
| Cc1ccc(CNCC2CCCN2c2cccnn2)s1 (stereo not given) | 44 |
| O=C1CC2(CCN(CC3CC3)CC2)CN1Cc1cc(F)cc(F)c1 | 9.433 |
| Cc1nc(N2CCCC(N3CCCC3)C2)c2cnn(C)c2n1 (stereo not given) | -29.13 |
